Source: PubChem (Center for Chemical Genomics, University of Michigan)
Dicer processing = human Dicer pre-microRNA cleavage inhibition | z-score at 25 µM | actives 6% (n = 47,000) | AID 1347074 | cat-ELCCA pre-miR-21 Dicer processing, chemiluminescence; stronger effect = higher value | Q9UPY3; in the data active means z-score above about 3, passing the limit was not always enough;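 further: plate controls were vehicle for no effect and no enzyme for full effect; higher signal means more uncleaved substrate so more Dicer inhibition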
Target sequence (Q9UPY3 whole entry, looked up): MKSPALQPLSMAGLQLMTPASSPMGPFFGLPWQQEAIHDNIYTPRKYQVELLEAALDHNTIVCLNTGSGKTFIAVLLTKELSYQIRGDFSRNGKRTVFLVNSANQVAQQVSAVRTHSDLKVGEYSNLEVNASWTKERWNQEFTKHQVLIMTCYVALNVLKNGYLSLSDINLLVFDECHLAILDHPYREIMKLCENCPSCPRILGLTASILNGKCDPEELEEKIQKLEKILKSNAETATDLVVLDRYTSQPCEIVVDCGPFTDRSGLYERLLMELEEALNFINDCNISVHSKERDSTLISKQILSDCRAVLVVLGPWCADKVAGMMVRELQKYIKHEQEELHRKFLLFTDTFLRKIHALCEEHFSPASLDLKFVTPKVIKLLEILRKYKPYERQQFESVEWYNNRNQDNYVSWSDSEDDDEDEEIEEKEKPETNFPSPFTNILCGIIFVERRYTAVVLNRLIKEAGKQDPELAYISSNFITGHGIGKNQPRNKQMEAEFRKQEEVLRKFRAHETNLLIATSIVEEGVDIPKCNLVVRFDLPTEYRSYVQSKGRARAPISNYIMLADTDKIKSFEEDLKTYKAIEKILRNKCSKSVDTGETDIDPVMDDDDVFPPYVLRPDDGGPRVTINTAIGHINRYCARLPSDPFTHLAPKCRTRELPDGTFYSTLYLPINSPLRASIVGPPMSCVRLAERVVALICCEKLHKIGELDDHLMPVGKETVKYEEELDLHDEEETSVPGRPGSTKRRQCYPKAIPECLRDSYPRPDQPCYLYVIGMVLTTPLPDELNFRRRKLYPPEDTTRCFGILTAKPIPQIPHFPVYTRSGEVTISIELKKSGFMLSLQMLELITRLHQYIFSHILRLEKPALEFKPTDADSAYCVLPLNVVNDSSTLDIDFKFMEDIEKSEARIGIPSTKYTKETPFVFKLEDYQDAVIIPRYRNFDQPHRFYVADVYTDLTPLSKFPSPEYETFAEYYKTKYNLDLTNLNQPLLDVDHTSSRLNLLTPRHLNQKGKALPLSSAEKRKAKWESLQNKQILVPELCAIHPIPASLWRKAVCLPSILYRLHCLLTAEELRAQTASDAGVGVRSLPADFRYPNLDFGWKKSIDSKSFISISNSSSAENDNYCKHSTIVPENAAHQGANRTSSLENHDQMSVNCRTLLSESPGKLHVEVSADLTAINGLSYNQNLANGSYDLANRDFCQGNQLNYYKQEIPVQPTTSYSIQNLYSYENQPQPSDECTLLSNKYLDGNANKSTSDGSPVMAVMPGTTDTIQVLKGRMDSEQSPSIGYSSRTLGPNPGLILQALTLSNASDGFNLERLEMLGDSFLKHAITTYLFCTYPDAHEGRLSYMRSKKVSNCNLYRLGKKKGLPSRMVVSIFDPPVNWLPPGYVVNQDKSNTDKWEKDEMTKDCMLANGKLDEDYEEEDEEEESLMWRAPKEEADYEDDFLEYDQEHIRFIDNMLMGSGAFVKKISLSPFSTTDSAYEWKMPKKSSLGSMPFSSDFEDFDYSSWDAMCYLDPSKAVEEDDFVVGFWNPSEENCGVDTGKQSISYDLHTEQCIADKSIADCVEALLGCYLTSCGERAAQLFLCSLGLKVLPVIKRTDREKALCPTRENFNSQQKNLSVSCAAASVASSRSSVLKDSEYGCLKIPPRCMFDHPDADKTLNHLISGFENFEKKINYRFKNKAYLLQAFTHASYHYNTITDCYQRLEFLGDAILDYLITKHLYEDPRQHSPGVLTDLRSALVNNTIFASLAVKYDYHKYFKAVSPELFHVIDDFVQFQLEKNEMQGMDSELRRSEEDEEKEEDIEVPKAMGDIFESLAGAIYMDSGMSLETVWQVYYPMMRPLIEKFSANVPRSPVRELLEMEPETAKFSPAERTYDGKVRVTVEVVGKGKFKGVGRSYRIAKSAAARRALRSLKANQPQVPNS
Starred values were filed as active, the others as inactive. The entries come from a sample that favours hits as a whole.

What do the screens show for `COc1cccc(C=Nc2ccc(S(=O)(=O)/N=C(N)/N=C/c3cccc(OC)c3O)cc2)c1O`?
Dicer processing: -0.79

What do the screens show for `CCCS(=O)(=O)N1CCN(C(=O)c2ccco2)CC1`?
Dicer processing: 2.71

How did CCOC(=O)NC(=S)Nc1ccsc1C(=O)OC do in these assays?
Dicer processing: -0.36

Results for C/C(=N\NC(=O)c1ccc(C(F)(F)F)cc1)c1ccccc1O ?
Dicer processing: 0.92

How did CCOC(=O)c1c(C)oc(-c2ccc(Cl)cc2)c1S(=O)(=O)Nc1cccc(C)c1 do in these assays?
Dicer processing: -0.33

How did Fc1cccc(Cl)c1CO/N=C/c1ccc(Cl)cc1Cl do in these assays?
Dicer processing: 1.6

How did C=C(C)Cn1c(SCC(N)=O)nc2c(c1=O)C1(CCCC1)Cc1ccccc1-2 do in these assays?
Dicer processing: 0.17

How did Cc1ccccc1Cn1c(NCC2CCCO2)nc2c1c(=O)n(C)c(=O)n2C (centres undefined) do in these assays?
Dicer processing: 1.66

Results for CCOC(=O)CN1C(=O)N(CC(=O)c2ccccc2)C(c2ccccc2)(c2ccccc2)C1=O ?
Dicer processing: -0.93

What do the screens show for `COc1ccc(/C=C2/C(=O)Nc3ccccc32)cc1OC`?
Dicer processing: 0.59

How did O=C1OC(c2ccc(F)cc2)/C(=C(/O)c2ccccc2)C1=O (centres undefined) do in these assays?
Dicer processing: 1.3

What do the screens show for `N#Cc1cnc(SCc2ccc(Cl)cc2)nc1N`?
Dicer processing: 0.28

Results for O=C(Nc1cccc(C(F)(F)F)c1)Oc1ccc(F)cc1Cl ?
Dicer processing: 0.94

Results for Cc1sc2ncn(CC(=O)NCC(=O)O)c(=O)c2c1C ?
Dicer processing: -1.15

What do the screens show for `CC(C)(ONC(=O)Nc1ccccc1Cl)C(=O)O`?
Dicer processing: -0.32

How did CCc1ccc(-n2nc3ccc(N)cc3n2)cc1 do in these assays?
Dicer processing: -5.22

What do the screens show for `O=S1(=O)CC(O)C(S(=O)(=O)Cc2ccc(Cl)cc2)C1` (centres undefined)?
Dicer processing: 0.55

Results for COc1cc2c3c(c1OC)C1(C=CC(=O)C=C1)CC3N(S(=O)(=O)c1ccc(C)cc1)CC2 (centres undefined) ?
Dicer processing: 0.98

Results for COc1ccccc1C1CC(=O)C2=C(C1)NC(C)=C(C(=O)OCCOC(C)C)C2c1ccsc1 (centres undefined) ?
Dicer processing: -0.82

What do the screens show for `Cc1ccc(/C(O)=C2\C(=O)C(=O)N(CCN3CCOCC3)C2c2cccnc2)cc1` (centres undefined)?
Dicer processing: 0.8

What do the screens show for `COc1cc(Cl)ccc1N/N=C(\C#N)C(N)=O`?
Dicer processing: 4.95*

Results for O=C(NC(=O)c1ccccc1N1CCCCC1)Nc1ccc(Cl)cc1 ?
Dicer processing: 0.93

Results for Cc1c(CN2CCc3ccccc3C2)sc2ccccc12 ?
Dicer processing: 4.82*

What do the screens show for `COC(=O)c1[nH]nc2c1C(=O)N(c1ccc(F)cc1)C2=O`?
Dicer processing: 2.22

How did O=S(=O)(CS(=O)(=O)NCCc1ccc(Cl)cc1)NCCc1ccc(Cl)cc1 do in these assays?
Dicer processing: 0.29

What do the screens show for `Cc1cc(Oc2cc(C)c(Cl)c(C)c2)c2ccccc2n1`?
Dicer processing: -1.29

What do the screens show for `C=COC(=O)CSc1nc(C)c(CC)c(C)c1C#N`?
Dicer processing: 2.46

How did Cc1cc(C)n2c(SCC(C)C)nnc2n1 do in these assays?
Dicer processing: -0.03

Results for CC(=O)Oc1c(I)c(=O)n(C)c2ccccc12 ?
Dicer processing: -0.68

How did COc1ccc2nc3c(cc2c1)c(=O)n(C)c1c3c(=O)n(C)c(=O)n1C do in these assays?
Dicer processing: -1.7

How did CC1=C(C(=O)OC(C)C)C(c2ccccc2F)C2=C(CC(c3cccs3)CC2=O)N1 (centres undefined) do in these assays?
Dicer processing: 0.56

Results for CC(C)(C)c1cs/c(=N/c2ccccn2)n1-c1cccc(C(F)(F)F)c1 ?
Dicer processing: 15.6

How did CC1=CCC2C(=O)N(c3ccc(N4CCOCC4)cc3)C(=O)C2C1 (centres undefined) do in these assays?
Dicer processing: 0.06

How did CN(C)S(=O)(=O)n1cc(/C=C/c2noc(-c3ccccc3O)n2)c2ccccc21 do in these assays?
Dicer processing: -0.79

What do the screens show for `COc1ccc(S(=O)(=O)N(C(=O)c2ccncc2)c2cc3sc(=O)oc3c3ccccc23)cc1`?
Dicer processing: -2.67

How did COc1ccc(/C=C/c2nn3c(Cc4ccc(OC)cc4)nnc3s2)cc1 do in these assays?
Dicer processing: 4.66*

How did CCCc1nc(N)c(C#N)c(-c2ccccc2OC)c1CC do in these assays?
Dicer processing: -0.8

How did Cc1ccc(S(=O)(=O)Nc2ccc(O)c3cccnc23)cc1 do in these assays?
Dicer processing: 3.31*

Results for COc1ncc(C(=O)NNC(=S)Nc2cccc(C(F)(F)F)c2)cc1[N+](=O)[O-] ?
Dicer processing: 0.3

Results for CC1CCN(C(=O)Cn2cc(C(=O)C3CC3)c3ccccc32)CC1 ?
Dicer processing: 5.13*

How did CCc1cc2c(=O)c(-c3nc4ccccc4n3C)coc2c(CN(CC)CC)c1O do in these assays?
Dicer processing: 0.32

How did Fc1cccc(NC(=S)NC(c2ccccc2)c2ccccc2)c1 do in these assays?
Dicer processing: 4.9*

Results for O=c1oc2c(-c3ccc(Cl)cc3)cc(O)cc2s1 ?
Dicer processing: 11.5*

What do the screens show for `Cc1cc(NC(=O)CSc2nc(N)cc(=O)[nH]2)no1`?
Dicer processing: -0.4

How did Cc1ccc(N2C(=O)SC(Nc3ccccc3C(=O)O)C2=O)cc1C (centres undefined) do in these assays?
Dicer processing: 0.26

How did CCOC(=O)COc1nsnc1N1CCOCC1 do in these assays?
Dicer processing: 0.26

How did Cn1c(=O)c2c(nc(N)n2CCCC(=O)O)n(C)c1=O do in these assays?
Dicer processing: 0.44

What do the screens show for `COc1ccc(SCCC(=O)NNS(=O)(=O)c2sc3ccc(Cl)cc3c2C)cc1`?
Dicer processing: -0.16

Results for Cc1cc2n(n1)C(c1ccc(O)cc1O)Nc1c(C)cccc1-2 (centres undefined) ?
Dicer processing: 1.46

How did CCOC(=O)c1c(C)noc1/C(C)=N/OC(=O)Nc1cccc(C(F)(F)F)c1 do in these assays?
Dicer processing: -0.92

What do the screens show for `Cc1cccc(NC(=O)c2ccccc2)n1`?
Dicer processing: 0.52

Results for CCc1ccccc1N=C(N)N=C(N)N ?
Dicer processing: 5.46*

What do the screens show for `Cc1ccc2nc(-c3ccc(C)c(NC(=O)c4ccc([N+](=O)[O-])o4)c3)oc2c1`?
Dicer processing: 4.11*

What do the screens show for `COc1ccc(C2SCCN2S(=O)(=O)c2ccc(Br)cc2)cc1` (centres undefined)?
Dicer processing: 3.67*

Results for O=c1oc2c(-c3cccc(Cl)c3)cc(O)cc2s1 ?
Dicer processing: 6.23*

How did O=C(Nc1cnn(Cc2ccccc2)c1)c1cc2n(n1)C(C(F)(F)F)CC(c1ccco1)N2 (centres undefined) do in these assays?
Dicer processing: -0.98

What do the screens show for `Cc1ccc2cccc(OC(=O)c3ccco3)c2n1`?
Dicer processing: 0.98

Results for CCOC(=O)/C(C#N)=C\Nc1cc(OC)c2ncccc2c1 ?
Dicer processing: -1.68

How did COc1cccc(C2=NN3C(C2)c2cc(Br)ccc2OC3c2ccncc2)c1 (centres undefined) do in these assays?
Dicer processing: 6.71*
